PubChem BioAssay AID493168 (National Center for Advancing Translational Sciences (NCATS), 2011)
Inconclusive results are not listed. A call without a number means that no potency is given here. The source made the active and inactive calls. Calls follow the shape of the dose curve; as a rule, active = well fitted inhibition curve with a large enough effect; inconclusive = small, poorly fitted or top-dose-only effect, or effect the other way; inactive = flat fitted curve, though single readings scatter.

Target: Ubiquitin carboxyl-terminal hydrolase 2 (Homo sapiens) (UniProt O75604)
Sequence (O75604 whole entry, looked up): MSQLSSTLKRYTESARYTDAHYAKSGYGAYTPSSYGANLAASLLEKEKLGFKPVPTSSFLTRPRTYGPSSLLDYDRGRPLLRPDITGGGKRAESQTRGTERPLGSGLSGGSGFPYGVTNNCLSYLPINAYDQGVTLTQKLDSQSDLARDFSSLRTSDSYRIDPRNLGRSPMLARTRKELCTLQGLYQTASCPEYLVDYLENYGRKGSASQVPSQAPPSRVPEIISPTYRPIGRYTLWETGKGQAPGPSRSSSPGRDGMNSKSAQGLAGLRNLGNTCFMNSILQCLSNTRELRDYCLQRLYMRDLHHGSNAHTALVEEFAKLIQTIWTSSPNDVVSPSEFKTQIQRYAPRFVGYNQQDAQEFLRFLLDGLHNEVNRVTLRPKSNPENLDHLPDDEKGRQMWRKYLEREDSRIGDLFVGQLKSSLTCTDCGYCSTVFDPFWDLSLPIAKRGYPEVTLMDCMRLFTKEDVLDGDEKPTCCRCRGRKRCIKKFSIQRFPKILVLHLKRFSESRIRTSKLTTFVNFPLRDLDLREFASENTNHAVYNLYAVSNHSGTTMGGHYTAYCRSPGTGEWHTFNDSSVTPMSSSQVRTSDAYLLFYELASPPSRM
Assay: Confirmation Assay for Inhibitors of Ubiquitin-specific Protease USP2a Using CHOP2 as the Reporter; also: nearly all actives have a fitted effect of over 55% in size
Outline: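 Ub-CHOP2 cleavage coupled to reporter activation was read by fluorescence after 60 min at RT, with 25 nM final Ub-CHOP2 and substrate. Enzyme (10 nM final USP2 core) first sat 30 min with compound; data were normalized to NEM and fitted to concentration-response curves.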
Potency is read from the fitted curve at half-maximal effect.

Structure (SMILES)	Potency
Oc1ccc(/C=N/NC(=S)N/N=C/c2ccc(O)cc2)cc1	inactive
O=C(O[C@@H]1OC2COC(=O)c3cc(O)c(O)c(O)c3-c3c(cc(O)c(O)c3O)C(=O)O[C@@H]([C@H]1O)[C@@H]2O)c1cc(O)c(O)c(O)c1	16.5 µM (active)
CC(=O)Nc1ccc(Nc2cc(C)nc(Nc3ccc(NC(C)=O)cc3)n2)cc1	inactive
Cc1ccc(C=Nc2ccccc2C(N)=O)cc1	inactive
COc1ccccc1C(=O)N1CCN=C1SC	inactive
O=C(OCC(=O)N1CCCCC1)c1cc2ccccc2cc1O	inactive
Cn1c(=O)c(C(=O)Nc2ccccc2S(N)(=O)=O)c(O)c2ccccc21	14.7 µM (active)
COc1ccc2[nH]c(=O)c(CN(C3CCCCC3)C(c3nnnn3Cc3ccco3)C(C)C)cc2c1 (configuration not stated)	10.4 µM (active)
Cc1csc(NC(=O)CCn2c(=O)sc3ccccc32)n1	inactive
CCOc1ccc(Cn2nnc(C(=O)NCc3ccccc3)c2N)cc1	inactive
Cc1ccc(S(=O)(=O)Nc2ccccc2C(=O)Nc2nc(-c3ccc(F)cc3)cs2)cc1	14.7 µM (active)
CC(C)(C)C(=O)Nc1c2c(nc3c1CCC3)CCCC2	inactive
Cc1ccc(-c2nc(N/N=C/c3ccncc3)c3ccccc3n2)cc1	inactive
CC1CCc2c(sc3nc(CN4CCOCC4)nc(NS(=O)(=O)c4cccc([N+](=O)[O-])c4)c23)C1 (configuration not stated)	inactive
FC(F)(F)c1cnc2c(c1)Nc1ccccc1S2	inactive
O=C(CC(C(=O)O)C1CCCO1)NCCc1ccc2c(c1)OCO2 (configuration not stated)	inactive
O=C(COc1ccccc1)N1CCN(C(=O)Cc2ccccc2)CC1	inactive
